Results on 40 molecules are retold here after PubChem BioAssay (NCATS).

Records with an inconclusive call do not appear. Calls of active or inactive are those of the source. Calls come from the whole dose curve; as a rule, active = well fitted inhibition curve with a large enough effect; inconclusive = small, poorly fitted or top-dose-only effect; inactive = flat fitted curve, though single readings scatter.
% is set by controls: 0 for no effect and ±100 for the full control effect.

For this experiment, the target named is Tyrosine-protein phosphatase non-receptor type substrate 1 (Homo sapiens) + Leukocyte surface antigen CD47 (Homo sapiens) (UniProt P78324+Q08722). Put plainly: CD47-SIRPalpha protein protein interaction - Alpha assay qHTS validation (AID 1347059).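 Note: bead proximity luminescence from CD47 binding SIRPalpha after compound preincubation with SIRPalpha.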 Conditions: AlphaScreen CD47-His/biotin-SIRPalpha binding, LOPAC; series mostly up to 38.3 µM; activity change, negative = inhibition: at the top concentration. The source says: SIRPalpha is a myeloid cell expressed immunomodulatory receptor that binds the tumor expressed immune checkpoint CD47. Therapeutic disruption of this interaction leads to immune-mediated tumor rejection. This assay was used to quantitate CD47-SIRPalpha binding biochemically and evaluate chemical libraries for novel CD47-SIRPalpha inhibitors. To recapitulate the biological interaction of CD47 and SIRPalpha, we designed expression constructs to produce their recombinant, soluble, extracellular interaction domains. CD47 was produced with an N-terminal 6His tag. SIRPalpha was produced with an N-terminal Avi-Tag for site-specific biotin incorporation. The CD47-SIRPalpha interaction was measured by AlphaScreen using affinity tag linked reagents (Ni-NTA acceptor bead and streptavidin donor bead). SIRPalpha without biotin incorporation was used as a positive control inhibitor.
Chain of Tyrosine-protein phosphatase non-receptor type substrate 1 (Homo sapiens) + Leukocyte surface antigen CD47 (Homo sapiens) (P78324 whole entry, looked up): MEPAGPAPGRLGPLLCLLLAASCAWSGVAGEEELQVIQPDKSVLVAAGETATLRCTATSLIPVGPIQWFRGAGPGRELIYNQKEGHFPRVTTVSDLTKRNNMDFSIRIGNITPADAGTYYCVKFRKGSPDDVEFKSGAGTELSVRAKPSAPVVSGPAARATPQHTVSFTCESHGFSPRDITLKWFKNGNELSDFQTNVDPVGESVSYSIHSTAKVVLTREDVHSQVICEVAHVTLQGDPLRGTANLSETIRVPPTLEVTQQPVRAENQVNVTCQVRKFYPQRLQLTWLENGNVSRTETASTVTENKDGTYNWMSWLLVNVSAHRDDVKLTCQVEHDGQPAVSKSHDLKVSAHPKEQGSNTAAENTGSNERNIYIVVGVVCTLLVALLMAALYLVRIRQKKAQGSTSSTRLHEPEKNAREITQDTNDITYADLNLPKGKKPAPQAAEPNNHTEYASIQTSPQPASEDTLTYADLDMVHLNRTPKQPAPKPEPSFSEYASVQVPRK
Chain of Tyrosine-protein phosphatase non-receptor type substrate 1 (Homo sapiens) + Leukocyte surface antigen CD47 (Homo sapiens) (Q08722 whole entry, looked up): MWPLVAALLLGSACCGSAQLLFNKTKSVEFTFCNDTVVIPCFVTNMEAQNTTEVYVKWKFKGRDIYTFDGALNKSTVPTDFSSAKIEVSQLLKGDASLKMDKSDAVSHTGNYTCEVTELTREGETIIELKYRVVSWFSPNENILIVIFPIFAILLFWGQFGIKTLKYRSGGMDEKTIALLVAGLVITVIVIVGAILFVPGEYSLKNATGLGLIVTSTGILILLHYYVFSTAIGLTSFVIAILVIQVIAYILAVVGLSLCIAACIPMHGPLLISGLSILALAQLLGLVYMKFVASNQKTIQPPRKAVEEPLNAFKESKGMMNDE
PROTOCOL TABLE (as described by Miller, T. et al. 2019)
SEQUENCE No. (e.g., 1, 2, 3, etc.); […] (e.g., Cells, Incubation, Reagent, etc.); VALUE and DESCRIPTION.
1a. Reagent. 2 uL SIRPalpha-biotin (25 nM) added to respective wells in Assay buffer; white/solid bottom high base, med bind 1536-well plates (Greiner 789075)
1b. Reagent. 2 uL Assay buffer negative control for background fluorescence
2. Reagent. 23 nL library compounds (7-pt, 1:4 intraplate titration series) or DMSO control transferred by Pin Tool
3. Centrifuge. Centrifuge plate for 30 s at 1000 RPM
4. Incubation.#Incubate reagents at room temperature for 30 min, protected from light
5. Reagent. 2 uL CD47-His (12.5 nM) in Assay buffer
6. Centrifuge. Centrifuge plate for 30 s at 1000 RPM
7. Incubation.#Incubate reagents at room temperature for 30 min, protected from light
8. Reagent. 1 uL Ni-NTA beads (10 ug/mL) added to respective wells
9. Reagent. 1 uL SAV beads (10 ug/mL) added to respective wells
10. Centrifuge. Centrifuge plate for 30 s at 1000 RPM
11. Incubation. Incubate reagents at room temperature for 30 min, protected from light
12. Detector. Measure AlphaScree n on EnVision (1536A1 aperture)
Where possible, perform Donor bead dilution and addition away from direct sunlight or with bright overhead lights turned off (<100 lux, similar to hallway lighting). Lighting should still be bright enough to allow accurate pipetting.
1. Assay buffer composition.#Phosphate buffered saline (PBS; 10 mM Phosphate, 137 mM NaCl, and 2.7 mM KCl; pH 7.4), 0.05% IGEPAL CA-630
2. 23nL of […] library compounds (7 plates) or DMSO vehicle control transferred to 9 Greiner white/solid bottom high base, TC plates in 7 interplate 1:5 titrations (see Yasgar, A. et al. 2008) with Pintool. Two of the 9 plates are DMSO-only in compound field at beginning and end of compound library-treated plates.
12. Aperture = 1536 plate HTS AlphaScreen; plate-detector distance = 0; Total measurement time = 240; Ex. time = 80 ms (33%); Afterglow CT1 corr. factor = 0; Glow CT2 corr. factor = 0; Bleach CT3 corr. factor = 0; Ref. signal= 417733; Ref. AD gain = 2
Turning to `CCCCCN(CCCCC)C(=O)C(CCC(=O)O)NC(=O)c1ccc(Cl)c(Cl)c1` (stereo not given), the “activity change, negative = inhibition” value was 4.8% (inactive).
`Nc1ncn([C@@H]2O[C@H](CO)[C@@H](O)[C@H]2O)c(=O)n1`: the “activity change, negative = inhibition” value is 4.48% (inactive).
In the case of `CCCCNc1c(C(=O)OCC)c(C)nc2c1cnn2CC`, the “activity change, negative = inhibition” value is -2.58% (inactive).
Turning to `C[N+](C)(C)CCCCCCCCCC[N+](C)(C)C`, the “activity change, negative = inhibition” value was -1.89% (inactive).
`CCc1c(C)[nH]c2c1C(=O)C(CN1CCOCC1)CC2` (stereo not given): the “activity change, negative = inhibition” value was -1.81% (inactive).
Consider `C[C@@H](O)[C@H]1C(=O)N2C(C(=O)O)=C(SCCN=CN)C[C@H]12`, for which the “activity change, negative = inhibition” value was 2.84% (inactive).
Take `C[C@]12CCC(=O)C=C1CC[C@@H]1[C@@H]2CC[C@@]2(C)[C@H]1CC[C@]2(O)C(=O)CO`: the “activity change, negative = inhibition” value is -6.86% (inactive).
For the molecule `CCOC(=O)C1=C(C)NC(C)=C(C(=O)OC)C1c1cccc([N+](=O)[O-])c1` (stereo not given), the “activity change, negative = inhibition” value is -15.9% (inactive).
Consider `NCCCNCCSP(=O)(O)O`, for which the “activity change, negative = inhibition” value was 1.93% (inactive).
To `CC(=O)Nc1nnc(S(N)(=O)=O)s1` belongs 0.632% (inactive); to `O=C1CC2(CCCC2)CC(=O)N1CCCCN1CCN(c2ncccn2)CC1`, -4.89% (inactive).
As to `CCO/C([O-])=N/c1c[n+](N2CCOCC2)no1`, the “activity change, negative = inhibition” value is 6.83% (inactive).
To `NC(=O)c1cn(Cc2c(F)cccc2F)nn1` belongs 1.96% (inactive); to `CCCN(CCC)CCc1cccc2c1CC(=O)N2`, -2.25% (inactive); to `Cc1ccc(=O)n(-c2ccccc2)c1`, 1.83% (inactive).
Consider `COc1ccc2c(c1OC)C(=O)O[C@@H]2[C@H]1c2c(cc3c(c2OC)OCO3)CCN1C`, for which the “activity change, negative = inhibition” value was 0.964% (inactive).
Consider `COc1ccc([C@@H]2Sc3ccccc3N(CCN(C)C)C(=O)[C@@H]2OC(C)=O)cc1`, for which the “activity change, negative = inhibition” value was 0% (inactive).
As for `CCN(CC)CCNC(=O)c1cc(S(C)(=O)=O)ccc1OC`, the “activity change, negative = inhibition” value was 2.37% (inactive).
To `COc1ccc(CN(CCN(C)C)c2ccccn2)cc1` belongs 1.83% (inactive); to `CN/C(=C\[N+](=O)[O-])NCCSCc1ccc(CN(C)C)o1`, -3.38% (inactive).
Take `c1cc(CN2CCCCC2)cc(OCCCNc2nc3ccccc3s2)c1`: the “activity change, negative = inhibition” value is -7.9% (inactive).
For `CN(C)C(=O)Oc1ccc[n+](C)c1`, the “activity change, negative = inhibition” value is 3.08% (inactive).
`COC(=O)C1=C(C)NC(C)=C(C(=O)OC(C)(C)CN(C)CCC(c2ccccc2)c2ccccc2)C1c1cccc([N+](=O)[O-])c1` (stereo not given): the “activity change, negative = inhibition” value was -29.6% (inactive).
For `Cc1nc2sccn2c(=O)c1CCN1CCC(=C(c2ccc(F)cc2)c2ccc(F)cc2)CC1`, the “activity change, negative = inhibition” value is -16.8% (inactive).
With `CCCCNc1ccc(C(=O)OCCN(C)C)cc1`, the “activity change, negative = inhibition” value is 1.68% (inactive).
`CNCCC(Oc1ccccc1OC)c1ccccc1` (stereo not given): the “activity change, negative = inhibition” value was 3.09% (inactive).
To `CNC1(C)C2CCC(C2)C1(C)C` (stereo not given) belongs 1.57% (inactive); to `CN1CCN(C2=Nc3ccccc3Oc3ccc(Cl)cc32)CC1`, -9.73% (inactive).
For `N[C@@H](COP(=O)(O)O)C(=O)O`, the “activity change, negative = inhibition” value is 1.94% (inactive).
For `CNCCCN1c2ccccc2CCc2ccccc21`, the “activity change, negative = inhibition” value was 1.33% (inactive).
For `Cc1ccc(/C(=C\CN2CCCC2)c2ccccn2)cc1`, the “activity change, negative = inhibition” value is 3.92% (inactive).
For the molecule `CC1=NS(=O)(=O)c2cc(Cl)ccc2N1`, the “activity change, negative = inhibition” value was 0% (inactive).
As to `CCCNC(C)C(=O)Nc1ccccc1C` (stereo not given), the “activity change, negative = inhibition” value is 2.6% (inactive).
As to `CCN(Cc1ccncc1)C(=O)C(CO)c1ccccc1` (stereo not given), the “activity change, negative = inhibition” value is 2.43% (inactive).
Regarding `COC(=O)[C@@H](N)Cc1ccc(O)c(O)c1`, the “activity change, negative = inhibition” value is 1.64% (inactive).
Regarding `CCOC(=O)c1cnc2c(cnn2CC)c1NN=C(C)C`, the “activity change, negative = inhibition” value was -1.11% (inactive).
Turning to `CC(C)[N+](C)(CCOC(=O)C1c2ccccc2Oc2ccccc21)C(C)C`, the “activity change, negative = inhibition” value was 1.84% (inactive).
To `CC(C)COCC(CN(Cc1ccccc1)c1ccccc1)N1CCCC1` (stereo not given) belongs -1.82% (inactive); to `CN(C)CC/C=C1\c2ccccc2COc2ccccc21`, -0.538% (inactive); to `NC(N)=N/N=C/c1c(Cl)cccc1Cl`, 1.3% (inactive).
